Test results as given in PubChem BioAssay AID1346428 (National Center for Advancing Translational Sciences (NCATS), 2018).
About 1,200 (2.5%) of roughly 48,000 compounds were called active. Roughly 2% stayed inconclusive and do not appear here. Only a selection was taken, and actives are over-represented in it overall. Values without a mark were called inactive.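 Rule for the calls: active = activation of at least 60% and not above a set upper limit (about 1 call in 100 departs from these limits); inconclusive = activation of 40% to 60%, or above that upper limit; inactive = activation under 40%.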

biological target: Probable G-protein coupled receptor 32 (Homo sapiens) (UniProt O75388); assay: qHTS for Agonists of Human Resolvin D1 Receptor DRV1; settings: CHO-K1 GPR32 beta-arrestin PathHunter luminescence, 90 min; at 76.9 µM; active compounds read high; zero percent set by DMSO-only wells
Sequence (O75388 whole entry, looked up): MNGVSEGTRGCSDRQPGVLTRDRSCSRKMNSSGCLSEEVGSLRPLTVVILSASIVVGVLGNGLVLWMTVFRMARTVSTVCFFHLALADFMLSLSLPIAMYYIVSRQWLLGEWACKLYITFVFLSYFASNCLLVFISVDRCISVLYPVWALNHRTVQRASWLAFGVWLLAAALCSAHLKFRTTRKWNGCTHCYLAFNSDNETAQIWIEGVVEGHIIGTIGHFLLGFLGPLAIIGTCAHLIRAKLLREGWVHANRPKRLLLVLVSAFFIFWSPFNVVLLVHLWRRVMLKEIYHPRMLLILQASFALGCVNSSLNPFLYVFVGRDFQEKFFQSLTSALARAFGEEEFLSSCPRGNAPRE
Description: Endogenous resolution of inflammation is known to be transduced through various GPCRs and their natural mediators of lipid nature. Resolvin D1 (RvD1) is one of the active players in resolution of acute inflammation through regulation of anti-inflammatory pathways; it is known to enhance phagocytosis of human macrophages, limits neutrophils infiltration, etc. […] The search for GPR32-activating small molecules with anti-inflammatory effects similar to its natural omega-3 derivative ligand in order to use them as research tools for further studies of inflammation and its resolution was the goal of this screening project. For primary screening assay, we used CHO-K1 GPR32 beta-arrestin cell line (DiscoveRx, #93-0321C2A) and the PathHunter(R) beta-Arrestin Assay (DiscoveRx) which measures recruitment of beta-arrestin to the GPR32 and generates chemiluminescent signal. These engineered cells stably transfected with GPR32 co-express GPR32-fused small 42-amino acid fragment of beta-Gal called ProLinktrade mark, and […] -tagged beta-Arrestin fusion protein. When GPR32 is activated by a ligand, it stimulates binding of beta -Arrestin to ProLink-tagged GPR32, and two parts of beta-Gal complement forming a functional enzyme. Upon substrate (PathHunter(R) Detection reagent) addition, beta-Gal hydrolyzes it and generates a chemiluminescent signal.
The cells were thawed and plated in thawing media containing F-12 HAM (Invitrogen, #11765-054), 10% FBS (Invitrogen, #10082), 1x Glutamine, and 1x Pen/Strep onto the 175-mm flask for 24 hours. Then, thawing media was replaced with Growth media which contains 800microg/mL Geneticin (Invitrogen, #10131) and 300microg/mL Hygromycin B (Invitrogen, #10687) in addition to described above. For the assay, the cells were harvested at ~80% confluent stage with Cell Dissociation buffer (Gibco, #13151), and seeded at 2,500 cells/ 3microL/well in assay media (PathHunter(R) Cell Plating Reagent, DiscoverX, #93-0563R1B) using MultiDrop Combi dispenser (Thermo Scientific, Logan, UT) onto white solid bottom tissue culture-treated 1536-well plates (Greiner # 789173-F) and allowed to attach overnight at 37 degrees C, 95% humidity, 5% CO2, . Next, 23nL/well of compound solutions in DMSO were added with a Pin Tool (Kalypsis, San Diego, CA) to the assay plates. As the basal control (EC0), 23 nL/well of DMSO was used on each plate. The cells were incubated in the presence of compounds or DMSO for 90 minutes at 37 degrees C, 5% CO2. Subsequently, 1.5microL/well of PathHunter(R) Detection Reagent prepared per the manufacturer's instructions was added to the assay plates with BioRAPTR FRDtrade mark dispenser (Beckman Coulter, San Francisco, CA) and incubated for 1 hour at ambient temperature prior to the measurement of the luminescent signal on ViewLux(R) uHTS Microplate Imager (Perkin Elmer, Waltham, MA).

Row | Compound | activation
1 | Cc1nnc(NC(=O)c2cccn(Cc3cccc(F)c3)c2=O)s1 | 23.9%
2 | CC1=C(C(=O)O)N2C(=O)[C@@H](N)[C@H]2SC1 | -12.7%
3 | NCCc1ccc(S(=O)(=O)F)cc1 | 14.4%
4 | c1ccc2c(c1)[I+]c1ccccc1-2 | 85.7% (active)
5 | Nc1ccc([N+](=O)[O-])cc1 | -34.8%
6 | CCOC(=O)c1ncn2c1[C@@H]1CCCN1C(=O)c1cc(OC)ccc1-2 | -9.3%
7 | C=CCN1CCC23c4c5ccc(O)c4O[C@H]2C(=O)CC[C@@]3(O)C1C5 (stereo not given in full) | -10.4%
8 | O=S(=O)(O)C(F)(F)C(F)(F)C(F)(F)C(F)(F)F | 94.8% (active)
9 | CC1N=C(N)OC1c1ccccc1 (stereo not given) | -12.2%
10 | CC[N+]1(CCOC(=O)C(O)(c2ccccc2)c2ccccc2)CCCCC1 | -7.19%
